Assay outcomes deposited in PubChem by Johns Hopkins Ion Channel Center.
This is a sample that favours compounds with a hit; in the whole collection about 1.6% have one here.
KCNQ2 block: inhibitors of rat KCNQ2 potassium channel | O88943 | CHO-K1 KCNQ2, FluxOR thallium flux, 20 min; active compounds read low | B-score at 10 µM | actives 1.1% (n = 310,000) | AID 2156;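 active = fluorescence ratio B-score at most minus 3 library SDs, with starting brightness B-score within 2 library SDs, cut at about -5.5 in these data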
KCNQ2 pot: KCNQ2 (rat) channel potentiation | B-score at 10 µM | actives 0.54% (n = 310,000) | CHO-K1 KCNQ2, FluxOR thallium flux fluorescence; active compounds read high | O88943 | AID 2239;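 active = fluorescence ratio B-score at least 3 SD of library B-scores, with initial fluorescence B-score within 3 of them, cut at about 5.3 in these data; same plate scores as AID 2156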;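 also: B-score of peak minus minimum over baseline fluorescence ratio after K+ and Tl+ stimulus; positive B-score means potentiation of KCNQ2 with more thallium influx and brighter signal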
Kir21 conf inh: confirmation of mouse Kir2.1 potassium channel inhibitors; shares compounds with KCNQ2 pot; Kir2.1-expressing cells, FluxOR thallium flux fluorescence; active compounds read low; Tl flux remaining, % of negative control (active compounds read low), % at 10 µM; actives 41% (n = 2,300); AID 2032;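 active = Primary-screen hit whose thallium flux fell at least 3 control SD below untreated wells in both duplicates, with normal baseline fluorescence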;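 also: 0% = blank wells without stimulus and 100% = stimulated no-compound controls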
HEK293 ctr: counter-screen for Kir2.1 inhibitors: effect in parental HEK293 cells; AID 2105; FluxOR signal as % of negative control (100 = no effect), % at 10 µM; actives 19% (n = 2,300); shares compounds with KCNQ2 pot; FluxOR thallium flux fluorescence; 0% = unstimulated blank wells;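 active = dye signal at least 3 control SD above or below untreated wells in both duplicates, raw fluorescence within 3, either direction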;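 also: percent is based on the flux ratio of peak minus minimum fluorescence over baseline F0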
CHO-K1 Tl ctr: counter-screen for KCNQ2 potentiators: effect in parental CHO-K1 cells | shares compounds with KCNQ2 pot | AID 2282 | FluxOR thallium flux fluorescence; zero = vehicle mean+3SD, 100% = vehicle-minus-blank window | actives 43% (n = 1,200) | activity increase over 3SD of controls, % at 10 µM;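 active = signal rise of at least 3 SD above the untreated control mean, in both duplicate wells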;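 also: counter screen of KCNQ2 potentiator hits so any rise reflects channel-independent effects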
KCNQ1 sel pot: human KCNQ1 counter-target activity of KCNQ2 potentiators; activation over 3SD threshold, % at 10 µM; shares compounds with KCNQ2 pot; actives 28% (n = 1,200); CHO KCNQ1 stable, FluxOR thallium flux fluorescence; beyond 3SD, as % of vehicle-control signal;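 active = fluorescence ratio rise of at least 3 SD of vehicle wells above their mean, in both replicate wells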;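 also: 0% = vehicle mean plus 3 SD and 100% = vehicle minus unstimulated blank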
KCNQ2 pot conf: confirmation of rat KCNQ2 potassium channel potentiators | shares compounds with KCNQ2 pot | CHO-KCNQ2 cells, FluxOR thallium flux fluorescence | potentiation, less the hit threshold, % at 10 µM | actives 68% (n = 1,200) | AID 2287;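 active = fluorescence ratio rising 3 SD or more over the vehicle control mean in both replicates, plus primary screen hit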;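 also: peak minus minimum thallium fluorescence divided by baseline after K/Tl stimulus; 0% = vehicle mean plus 3 SD and 100% = vehicle minus unstimulated blank difference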
Kir21 spec: mouse Kir2.1 off-target activity of KCNQ2 potentiators; shares compounds with KCNQ2 pot; activity over 3SD threshold, % at 10 µM; HEK293 Kir2.1, FluxOR thallium flux fluorescence; actives 2% (n = 1,200); AID 2345;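 active = fluorescence ratio rise of at least 3 SD above the vehicle-control mean, seen in both replicates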;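 also: 0% = vehicle mean plus 3 SD and 100% = vehicle minus no-stimulus blank window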
KCNQ2 W236L pot: potentiates the retigabine-insensitive rat KCNQ2 W236L mutant channel | actives 10% (n = 940) | CHO KCNQ2-W236L, automated patch clamp current | AID 2558 | shares compounds with KCNQ2 pot | current increase over 3SD of negative controls (%), active compounds read high, % at 25 µM;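 active = current increase at least 3 SD of the untreated controls above them in both duplicate recordings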
Target sequence (O88943 whole entry W236L, looked up): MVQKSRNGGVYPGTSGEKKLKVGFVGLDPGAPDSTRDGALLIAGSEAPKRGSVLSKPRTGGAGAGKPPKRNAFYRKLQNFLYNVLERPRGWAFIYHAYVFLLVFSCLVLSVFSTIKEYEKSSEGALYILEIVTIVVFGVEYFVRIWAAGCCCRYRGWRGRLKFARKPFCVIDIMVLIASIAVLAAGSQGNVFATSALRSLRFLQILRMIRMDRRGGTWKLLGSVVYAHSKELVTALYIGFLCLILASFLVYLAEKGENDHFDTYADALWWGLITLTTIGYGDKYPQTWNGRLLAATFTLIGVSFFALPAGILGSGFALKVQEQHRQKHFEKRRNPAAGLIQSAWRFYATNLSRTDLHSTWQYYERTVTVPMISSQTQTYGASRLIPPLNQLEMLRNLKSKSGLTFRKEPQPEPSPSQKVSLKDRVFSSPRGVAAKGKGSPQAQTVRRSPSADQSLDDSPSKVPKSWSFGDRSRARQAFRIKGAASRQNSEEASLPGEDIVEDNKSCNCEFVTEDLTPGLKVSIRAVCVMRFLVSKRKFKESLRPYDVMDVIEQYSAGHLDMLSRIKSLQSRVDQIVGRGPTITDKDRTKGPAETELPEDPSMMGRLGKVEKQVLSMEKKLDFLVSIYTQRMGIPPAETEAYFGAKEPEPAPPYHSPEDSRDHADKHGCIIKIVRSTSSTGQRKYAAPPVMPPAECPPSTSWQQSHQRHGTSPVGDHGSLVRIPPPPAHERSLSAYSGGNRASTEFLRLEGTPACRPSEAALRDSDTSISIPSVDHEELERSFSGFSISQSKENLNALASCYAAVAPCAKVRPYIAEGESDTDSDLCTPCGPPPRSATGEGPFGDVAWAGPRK
Active calls of the source: *; i = inactive; nt = not tested or not shown.

SMILES	KCNQ2 block	KCNQ2 pot	Kir21 conf inh	HEK293 ctr	others
CCCCCOc1ccc(C(=O)CCC(=O)Nc2ccc(NC(C)=O)cc2)cc1	i	0.96	nt	nt
CNC(=O)C1CC(=O)N(Cc2ccc3c(c2)OCO3)C(=Nc2ccc(OC)cc2)S1 (stereo not given)	i	nt	nt	nt
O=c1[nH]cc(N=Cc2cc([N+](=O)[O-])ccc2O)c(=O)[nH]1	i	nt	nt	nt
Cc1cccc(C=Nc2ccc3c4c(cccc24)CC3)c1O	i	nt	nt	nt
Cc1ccc(C(=O)O)cc1N=Cc1cc(Br)cc(Br)c1O	i	10*	i	i	CHO-K1 Tl ctr=-20;KCNQ1 sel pot=-21;KCNQ2 pot conf=31*;Kir21 spec=-21;KCNQ2 W236L pot=i
Nc1ncccc1OCc1ccc(Cl)c(Cl)c1	i	5.4*	i	i	CHO-K1 Tl ctr=-2;KCNQ1 sel pot=-9;KCNQ2 pot conf=-10;Kir21 spec=-30
COC(=O)c1ccccc1NC(=O)COC(=O)CO/N=C(\C)c1ccc2c(c1)OCO2	i	nt	nt	nt
CC(=O)c1c(N2CCN(Cc3ccccc3)CC2)[nH]c(-c2ccccc2)nc1=S	i	6.2*	i	208%*	CHO-K1 Tl ctr=-18;KCNQ1 sel pot=54*;KCNQ2 pot conf=2.3*;Kir21 spec=-35;KCNQ2 W236L pot=i
CCC(CC)C(=O)N1CCN(c2ccccc2)CC1	i	nt	nt	nt
COc1cccc(CNc2ccc3[nH]c(=O)[nH]c3c2)c1OCc1ccccc1	i	7.9*	nt	nt	CHO-K1 Tl ctr=32*;KCNQ1 sel pot=-21;KCNQ2 pot conf=-6;Kir21 spec=-78
C[C@@H]1CC=C[C@H]2[C@H]1C(=O)N(Cc1ccccc1)[C@H]2c1ccc2ccccc2c1	i	nt	nt	nt
NC(N)=N/N=C/c1ccc(OCc2ccccc2)cc1	-6.8*	-6.8	16%*	i
Cn1/c(=N\NC(=O)C2CCCCC2)sc2ccccc21	i	9.9*	i	i	CHO-K1 Tl ctr=-21;KCNQ1 sel pot=-9;KCNQ2 pot conf=0.0*;Kir21 spec=-31;KCNQ2 W236L pot=i
O=C(COC(=O)[C@@H]1CC(O)CN1S(=O)(=O)c1ccc2c(c1)OCCO2)NCc1ccc(F)cc1 (stereo not given in full)	i	0.04	nt	nt
O=C(O)CCN=CC1=C(O)CC(c2ccccc2)CC1=O (stereo not given)	i	0.28	nt	nt
Nc1[nH]n2c(=O)cc(-c3ccccc3)nc2c1N=Nc1ccccc1	i	6.6*	i	i	CHO-K1 Tl ctr=-28;KCNQ1 sel pot=-25;KCNQ2 pot conf=9.8*;Kir21 spec=-21;KCNQ2 W236L pot=i
COC(=O)c1cc(CSC(=N)N)ccc1OCCC(C)C	i	0.96	29%*	i
CCOC(=O)c1cnc2c(C)cccc2c1NCCc1ccc(OC)c(OC)c1	i	nt	i	i
Cc1ccc(S(=O)(=O)N2CCSC2=Nc2ccccc2)cc1	i	0.21	nt	nt
COc1cccc(OC)c1NC(=O)CN1CCN(C)CC1	i	0.75	nt	nt
COc1ccc(CCN2C(=NC(C)=O)SC3CS(=O)(=O)CC32)cc1OC (stereo not given)	i	nt	nt	nt
COc1cc2c(C(=O)N3CCN(C)CC3)c(C)n(-c3ccccc3)c2cc1Br	i	nt	nt	nt
CNC(=O)c1ccc(-c2sc3nc(N4CCOCC4)c4c(c3c2N)CC(C)(C)OC4)o1	i	0.03	nt	nt
Cc1ccc(NC(=O)CC(O)(C(F)(F)F)C(F)(F)F)c(Br)c1	i	8.7*	i	i	CHO-K1 Tl ctr=54*;KCNQ1 sel pot=54*;KCNQ2 pot conf=31*;Kir21 spec=-39;KCNQ2 W236L pot=i
CC(C)(C)c1ccc(S(=O)(=O)NCCc2ccncc2)cc1	i	nt	nt	nt
SMILES	KCNQ2 block	KCNQ2 pot	Kir21 conf inh	HEK293 ctr	others
CNc1ncnc2sc(-c3ccccc3)cc12	i	0.27	nt	nt
COCCCn1c(SCC(=O)NC2CCCC2)nnc1-c1cccs1	i	1.6	nt	nt
CC(=O)c1ccc(NC(=O)C(C)OC(=O)c2cccc(-n3cnnn3)c2)cc1 (stereo not given)	i	0.27	nt	nt
COc1ccc2oc(=N)c(C(=O)Nc3ccc(C)cc3)cc2c1	i	nt	nt	nt
CN(C)CC/C=C1/c2cc(F)ccc2Sc2ccc(Cl)cc21	i	nt	25%*	i
O=c1c2ccccc2c(C=NCCCN2CCOCC2)c(O)n1Cc1ccccc1	i	nt	64%*	i
C=CCNC(=S)Nc1sc2c(c1C(=O)OCC)CCN(C(=O)OCC)C2	i	nt	nt	nt
Cn1ncc2c(O/N=C(\N)c3ccc(C(C)(C)C)cc3)ncnc21	i	6.2*	i	i	CHO-K1 Tl ctr=47*;KCNQ1 sel pot=-1;KCNQ2 pot conf=6.1*;Kir21 spec=-36;KCNQ2 W236L pot=i
C=CCNC(=O)c1ccc(-n2cccc2)cc1	i	1.3	nt	nt
CCOC(=O)C(Cc1ccccc1)C(=O)NCc1cccnc1 (stereo not given)	i	0.94	nt	nt
O=C(COc1ccc2cc(Br)ccc2c1Br)N1CCOCC1	i	9.5*	i	i	CHO-K1 Tl ctr=42*;KCNQ1 sel pot=-5;KCNQ2 pot conf=8.8*;Kir21 spec=-44;KCNQ2 W236L pot=i
CCN1CCN(CCNC(=O)c2ccc(/C=C3/Sc4ccccc4N(Cc4cccc(Cl)c4)C3=O)cc2)CC1	i	nt	nt	nt
S=c1[nH]cnc2scc(-c3ccc(Br)cc3)c12	i	5.6*	i	194%*	CHO-K1 Tl ctr=-3;KCNQ1 sel pot=-17;KCNQ2 pot conf=-5;Kir21 spec=-20;KCNQ2 W236L pot=i
CCn1c(COc2cccc(OC)c2)nnc1SCC(=O)Nc1cc(OC)ccc1OC	i	nt	nt	nt
CSc1nnc(C2CCN(CC(=O)Nc3ccccc3N3CCOCC3)CC2)n1C(C)C	i	nt	nt	nt
COc1ccccc1NC(=O)C1CCN(S(=O)(=O)c2ccc3c(c2)NC(=O)C(C)S3)CC1 (stereo not given)	i	nt	nt	nt
Oc1ccc(/C=N/n2c(C3CCCCC3)n[nH]c2=S)c(O)c1	i	nt	nt	nt
CC(=O)NC(CC(=O)NC1CCCCCC1)c1ccccc1 (stereo not given)	i	1.4	nt	nt
COc1cccc(CNC(=O)CCC2CCCN(C(=O)C3=CC(=O)CC(C)(C)O3)C2)c1 (stereo not given)	i	nt	nt	nt
CC(C)C(=O)N1CCN(c2ccccc2NC(=S)NC(=O)c2ccco2)CC1	i	0.68	nt	nt
CC1=CCC[C@@H]2[C@@](C)(CC/C(C)=C/C(=O)O)[C@H](C)CC[C@@]12C	i	15*	i	136%*	CHO-K1 Tl ctr=68*;KCNQ1 sel pot=35*;KCNQ2 pot conf=7.9*;Kir21 spec=-12;KCNQ2 W236L pot=i
C#CCn1c(=NC(=O)CSC(C)=O)sc2cc(F)ccc21	i	20*	i	i	CHO-K1 Tl ctr=-5;KCNQ1 sel pot=-21;KCNQ2 pot conf=62*;Kir21 spec=-34;KCNQ2 W236L pot=36%*
COC(=O)c1c(N2C(=O)CC(Sc3ccccc3C(=O)O)C2=O)sc2c1CCCC2 (stereo not given)	i	3.2	nt	nt
O=C(NNC1=C(C(=O)C(F)(F)F)CCC1)c1ccc(Cl)cc1	i	7.8*	i	i	CHO-K1 Tl ctr=18*;KCNQ1 sel pot=-13;KCNQ2 pot conf=4.8*;Kir21 spec=-30;KCNQ2 W236L pot=i
O=C(NN1CC(C(=O)OCc2ccc(Cl)cc2Cl)CC1=O)c1ccccc1 (stereo not given)	i	19*	i	i	CHO-K1 Tl ctr=-22;KCNQ1 sel pot=68*;KCNQ2 pot conf=74*;Kir21 spec=-31;KCNQ2 W236L pot=i
SMILES	KCNQ2 block	KCNQ2 pot	Kir21 conf inh	HEK293 ctr	others
Cc1ccc(N(CC(=O)NCc2ccccn2)S(=O)(=O)c2ccccc2)cc1C	i	nt	nt	nt
C/C(CC(C)C)=N\NS(=O)(=O)c1ccc(C)c([N+](=O)[O-])c1	i	nt	nt	nt
COc1cccc(C2=Nn3c(nnc3-c3ccccc3O)SC2)c1	i	nt	nt	nt
COc1ccc(/C(C#N)=C/c2c(-c3ccc(Cl)cc3)nc3c(C)cccn23)cc1	i	nt	nt	nt
CCOc1cc(CNCc2ccccc2)ccc1OCc1ccc(Cl)cc1	i	nt	nt	nt
O=C(COn1nnc2ccc(Cl)cc21)Nc1ccc(F)cc1	i	nt	nt	nt
COc1ccc(/C=C2\CCC/C(=C\C=N\N(C)C)C2=O)cc1	i	nt	nt	nt
